This is part of a sample that, as a whole, favours compounds with a hit. Of some 79,000 tested, about 15% had one in any assay. Active and inactive are the calls of the source. Rule as the data show it: active = growth inhibition above about 70%; inactive = the rest.
What was measured:
[1] = NCI Yeast Anticancer Drug Screen. Data for the mlh1 strain (AID 171);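 also: 0% = growth of vehicle-treated control cultures of the same strain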; conditions: S. cerevisiae mlh1 strain growth inhibition, active compounds read high
How it was run: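 Yeast carrying a defined genetic alteration in DNA damage repair or cell cycle control were exposed to test compounds. Growth inhibition was measured relative to vehicle-treated controls.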

[2] = NCI Yeast Anticancer Drug Screen. Data for the sgs1 strain (AID 173);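 also: 0% = growth of vehicle-only control cultures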; conditions: S. cerevisiae sgs1 mutant, active compounds read high
How it was run: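 Yeast mutant strains carrying defined defects in DNA damage repair or cell cycle control were exposed to test compounds. Growth inhibition was scored against vehicle-treated controls.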

[3] = NCI Yeast Anticancer Drug Screen. Data for the mlh1 rad18 strain (AID 175); conditions: S. cerevisiae mlh1 rad18 strain growth inhibition, active compounds read high
How it was run: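 Growth inhibition of the yeast strain was measured after compound exposure and expressed relative to vehicle-treated controls. The strain carries defined defects in DNA damage repair.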

[4] = NCI Yeast Anticancer Drug Screen. Data for the rad18 strain (AID 177); conditions: S. cerevisiae rad18 mutant growth inhibition, active compounds read high
How it was run: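 Yeast carrying a defined DNA damage repair alteration were exposed to compounds. Growth inhibition was expressed relative to vehicle-treated controls.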

[5] = NCI Yeast Anticancer Drug Screen. Data for the rad52 strain (AID 147);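 also: 0% = growth of vehicle-treated control cultures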; conditions: S. cerevisiae rad52 mutant growth inhibition, active compounds read high
How it was run: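 Yeast strain carrying a DNA damage repair alteration was exposed to test compounds. Growth inhibition was measured relative to vehicle-treated controls.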

[6] = NCI Yeast Anticancer Drug Screen. Data for the rad50EPP+ strain (AID 151);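 also: 0% = growth of vehicle-treated control cultures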; conditions: S. cerevisiae rad50 mutant strain, active compounds read high
How it was run: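 Yeast strain carrying rad50 alteration (rad50EPP+) exposed to compounds; growth inhibition measured relative to vehicle-treated controls.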

[7] = NCI Yeast Anticancer Drug Screen. Data for the mgt1 strain (AID 153); conditions: S. cerevisiae mgt1 mutant growth inhibition, active compounds read high
How it was run: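 Yeast mgt1 strain (DNA repair/cell-cycle alteration panel) exposed to compounds; growth inhibition measured relative to vehicle-treated controls.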

[8] = NCI Yeast Anticancer Drug Screen. Data for the rad50 strain (AID 155);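 also: 0% = growth of vehicle-only cultures of the same strain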; conditions: S. cerevisiae rad50 strain growth inhibition, active compounds read high
How it was run: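 Genetically altered yeast (DNA repair pathway); compound treatment; growth inhibition vs vehicle ctrl.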

[9] = NCI Yeast Anticancer Drug Screen. Data for the mec2-1 strain (AID 157); conditions: S. cerevisiae mec2-1 strain, active compounds read high
How it was run: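 mec2-1 yeast strain, carrying an alteration in DNA damage repair or cell cycle control, was exposed to compounds; growth inhibition was measured relative to vehicle-treated controls.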

[10] = NCI Yeast Anticancer Drug Screen. Data for the rad14 strain (AID 159);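 also: 0% = growth of vehicle-treated control cultures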; conditions: S. cerevisiae rad14 strain growth inhibition, active compounds read high
How it was run: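 Test compounds were applied to a repair-deficient yeast strain. Its growth was then compared with that of cultures given vehicle alone, and inhibition was expressed relative to those controls.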

[11] = NCI Yeast Anticancer Drug Screen. Data for the sgs1 mgt1 strain (AID 161);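 also: 0% = growth of cultures given vehicle only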; conditions: S. cerevisiae sgs1 mgt1 strain, active compounds read high
How it was run: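 Compounds are added to genetically altered yeast, and growth is compared with cultures given vehicle alone to give percent inhibition.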

[12] = NCI Yeast Anticancer Drug Screen. Data for the CLN2oe strain (AID 163);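 also: 0% = growth of vehicle-only control cultures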; conditions: S. cerevisiae CLN2oe strain, active compounds read high
How it was run: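 Yeast cells carrying a defined cell-cycle control alteration were exposed to test compounds. Growth inhibition was scored against vehicle-treated control cultures.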

[13] = NCI Yeast Anticancer Drug Screen. Data for the cln2 rad14 strain (AID 165);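 also: 0% = growth equal to vehicle treated cultures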; conditions: S. cerevisiae cln2 rad14 strain, active compounds read high
How it was run: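 Yeast carrying cln2 and rad14 alterations (cell cycle control and DNA damage repair) were exposed to compounds. Growth inhibition was measured against vehicle-treated controls.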

[14] = NCI Yeast Anticancer Drug Screen. Data for the bub3 strain (AID 167); conditions: S. cerevisiae bub3 mutant strain, active compounds read high
How it was run: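 Yeast carrying a defined mutation is treated with each compound, and growth is compared with that of vehicle-exposed cells to give inhibition.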

[15] = NCI Yeast Anticancer Drug Screen. Data for the wt2 strain (AID 169);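 also: 0% = growth of vehicle-treated yeast cultures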; conditions: S. cerevisiae wt2 strain growth inhibition, active compounds read high
How it was run: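 Yeast cells were exposed to test compounds, and growth inhibition was measured relative to vehicle-treated controls.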

[16] = NCI Yeast Anticancer Drug Screen. Data for the wt1 strain (AID 149);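 also: 0% = growth of vehicle-treated wt1 cultures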; conditions: S. cerevisiae wt1 strain (SPY 50644) growth inhibition, active compounds read high
How it was run: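 wt1 yeast, compound-treated; % growth inhibition vs vehicle control.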

[17] = at 5.0 µM (retest, dose inferred, filed as 0.5)
[18] = at 50.0 µM (retest, dose inferred, filed as 5.0)

Measured: growth inhibition

C/C(=N\N=C(N)N)C(CN1CCOCC1)C(c1ccccc1)c1c(O)c2ccccc2oc1=O (centres undefined)
active: [1]; at 100.0 µM 96% | [2]; at 100.0 µM 97% | [4]; at 100.0 µM 93%
inactive: [1]; at 1.2 µM -2% | [1]; at 3.7 µM -8% | [1]; at 11.0 µM -7% | [1]; at 33.0 µM 40% | [2]; at 1.2 µM -1% | [2]; at 3.7 µM -3% | [2]; at 11.0 µM 0% | [2]; at 33.0 µM 42% | [3]; [17] 57% | [3]; [18] 57% | [3]; at 50.0 µM 49.2% | [4]; at 1.2 µM -3% | [4]; at 3.7 µM -9% | [4]; at 11.0 µM -12% | [4]; at 33.0 µM 13%

COc1cc(C2c3cc4c(cc3[C@@H](Nc3ccc(N)cc3)C3COC(=O)[C@H]23)OCO4)cc(OC)c1O (some centres undefined)
active: [5]; at 1.2 µM 92% | [5]; at 3.7 µM 92% | [5]; at 11.0 µM 95% | [5]; at 33.0 µM 92% | [5]; at 100.0 µM 87% | [6]; at 33.0 µM 85% | [6]; at 100.0 µM 89% | [7]; at 11.0 µM 94% | [7]; at 33.0 µM 95% | [7]; at 100.0 µM 90% | [8]; at 1.2 µM 91% | [8]; at 3.7 µM 95% | [8]; [17] 92% | [8]; at 11.0 µM 95% | [8]; at 33.0 µM 94% | [8]; [18] 95% | [8]; at 50.0 µM 82.8% | [8]; at 100.0 µM 88% | [9]; at 3.7 µM 89% | [9]; [17] 70% | [9]; at 11.0 µM 95% | [9]; at 33.0 µM 93% | [9]; [18] 96% | [9]; at 50.0 µM 90% | [9]; at 100.0 µM 88% | [10]; at 3.7 µM 71% | [10]; at 11.0 µM 95% | [10]; at 100.0 µM 92% | [11]; [18] 94% | [11]; at 50.0 µM 85.3% | [12]; at 11.0 µM 92% | [12]; at 100.0 µM 88% | [13]; [18] 90% | [13]; at 50.0 µM 85.9% | [14]; at 11.0 µM 92% | [14]; at 33.0 µM 85% | [14]; [18] 93% | [14]; at 50.0 µM 84.8% | [14]; at 100.0 µM 85% | [15]; at 11.0 µM 92% | [15]; at 33.0 µM 94% | [15]; at 100.0 µM 93% | [1]; at 3.7 µM 74% | [1]; at 11.0 µM 93% | [1]; at 33.0 µM 93% | [1]; at 100.0 µM 90% | [2]; at 3.7 µM 77% | [2]; at 11.0 µM 92% | [2]; at 33.0 µM 94% | [2]; at 100.0 µM 88% | [3]; [17] 70% | [3]; [18] 94% | [3]; at 50.0 µM 85.9% | [4]; at 3.7 µM 72% | [4]; at 11.0 µM 93% | [4]; at 33.0 µM 93% | [4]; at 100.0 µM 85%
inactive: [6]; at 1.2 µM -2% | [6]; at 3.7 µM 12% | [6]; at 11.0 µM 63% | [7]; at 1.2 µM -16% | [7]; at 3.7 µM 66% | [9]; at 1.2 µM 14% | [10]; at 1.2 µM 2% | [10]; at 33.0 µM 37% | [11]; [17] 18% | [12]; at 1.2 µM 0% | [12]; at 3.7 µM 62% | [12]; at 33.0 µM 41% | [13]; [17] 20% | [14]; at 1.2 µM -33% | [14]; at 3.7 µM 55% | [14]; [17] 22% | [15]; at 1.2 µM -1% | [15]; at 3.7 µM 42% | [1]; at 1.2 µM -4% | [2]; at 1.2 µM 16% | [4]; at 1.2 µM -11%

CC[C@@]1(O)C(=O)OCc2c1cc1n(c2=O)Cc2cc3c(NC(=O)CN)cccc3nc2-1
active: [8]; at 33.0 µM 79% | [8]; [18] 72% | [8]; at 50.0 µM 88.2% | [8]; at 100.0 µM 88%
inactive: [16]; at 1.2 µM 1% | [16]; at 3.7 µM -1% | [16]; at 11.0 µM -2% | [16]; at 33.0 µM -3% | [16]; at 100.0 µM 0% | [6]; at 1.2 µM -4% | [6]; at 3.7 µM 2% | [6]; at 11.0 µM 6% | [6]; at 33.0 µM 19% | [6]; at 100.0 µM 49% | [7]; at 1.2 µM -3% | [7]; at 3.7 µM 1% | [7]; at 11.0 µM 0% | [7]; at 33.0 µM -1% | [7]; at 100.0 µM -3% | [8]; at 1.2 µM 8% | [8]; at 3.7 µM 21% | [8]; [17] 1% | [8]; at 11.0 µM 54% | [9]; at 1.2 µM -3% | [9]; at 3.7 µM -4% | [9]; [17] -9% | [9]; at 11.0 µM -3% | [9]; at 33.0 µM 1% | [9]; [18] -5% | [9]; at 50.0 µM -11.8% | [9]; at 100.0 µM 19% | [10]; at 1.2 µM 2% | [10]; at 3.7 µM -4% | [10]; at 11.0 µM 0% | [10]; at 33.0 µM -4% | [10]; at 100.0 µM -1% | [11]; [17] -11% | [11]; [18] -3% | [11]; at 50.0 µM -1.65% | [12]; at 1.2 µM 0% | [12]; at 3.7 µM -2% | [12]; at 11.0 µM -1% | [12]; at 33.0 µM -2% | [12]; at 100.0 µM 0% | [13]; [17] -35% | [13]; [18] -26% | [13]; at 50.0 µM 26.9% | [14]; at 1.2 µM -12% | [14]; at 3.7 µM -6% | [14]; [17] -19% | [14]; at 11.0 µM 8% | [14]; at 33.0 µM 7% | [14]; [18] -3% | [14]; at 50.0 µM 8.3% | [14]; at 100.0 µM -6% | [15]; at 1.2 µM -1% | [15]; at 3.7 µM 1% | [15]; at 11.0 µM 0% | [15]; at 33.0 µM -1% | [15]; at 100.0 µM 0% | [1]; at 1.2 µM -5% | [1]; at 3.7 µM -3% | [1]; at 11.0 µM -3% | [1]; at 33.0 µM -6% | [1]; at 100.0 µM 2% | [2]; at 1.2 µM -2% | [2]; at 3.7 µM -3% | [2]; at 11.0 µM -2% | [2]; at 33.0 µM -1% | [2]; at 100.0 µM 7% | [3]; [17] -12% | [3]; [18] -9% | [3]; at 50.0 µM -0.55% | [4]; at 1.2 µM -18% | [4]; at 3.7 µM -6% | [4]; at 11.0 µM -19% | [4]; at 33.0 µM -8% | [4]; at 100.0 µM -10%

Reference: PubChem BioAssay (NCI)
